Calls of active or inactive are those of the source. How the source made its calls: active means hit-call score of the fitted dose curve at least 0.9, where 1 is the maximum; inactive means score below 0.9.
read-out: Protein phosphatase 2A (PPP2R4), PTPA (gene 5524); assay: LTEA_HepaRG_PPP2R4: Life Technologies and Expression Analysis (LTEA) Assay for Protein phosphatase 2A (PPP2R4) using HepaRG (AID 2283522); conditions: mRNA level, 48 h; actives raise or lower the signal
Experimental: LTEA_HepaRG is a cell based, multiplexed-readout assay that uses HepaRG, a human liver cell line, with measurements taken at 48 hours after chemical dosing on a 96-well plate.LTEA_HepaRG_PPP2R4 is one of 102 assay component(s) measured in the LTEA HepaRG cell culture assay. It is a marker of Cell proliferation, survival, death.Data from the assay component LTEA_HepaRG_PPP2R4 was analyzed into 1 endpoint. This assay endpoint, LTEA_HepaRG_PPP2R4, was analyzed with bidirectional fitting relative to DMSO as the negative control and baseline of activity. Using a type of inducible reporter, measures of mRNA induction for gain or loss-of-signal activity can be used to understand regulation of transcription factor activity. To generalize the intended target to other relatable targets, this assay endpoint is annotated to the phosphatase intended target family, where the subfamily is serine/threonine phosphatase.
A total of 1060 chemcials from the ToxCast library were tested in eight-point concentration-response experiments. Cell culture and cytotoxicity assays were conducted at Thermo Fisher Scientific's Custom Services facility (Madison, WI). A single lot of human HepaRG cells (Thermo Fisher Scientific, Frederick, MD) was used for the cell culture experiments. 96-well format collagen type I coated plates of human HepaRG cells were prepared using established methods. Briefly, cryopreserved HepaRG cells were thawed, plated at a density of approximately 100,000 cells/well in HepaRG Thaw, Plate, and General Purpose media (HPRG770, Thermo Fisher Scientific), and incubated for 48 hours. 0.5% DMSO was selected as vehicle control to balance the requisite need of DMSO in HepaRG cultures to maintain differentiation (for example, baseline metabolism, proportions of hepatocytes vs. cholangiocytes), while enabling further hepatic receptor pathway activation (for example, PXR and CAR) in response to chemical exposure. 48 hours after plating, the culture medium was replaced with HepaRG Serum-Free Incudtion Media. Cells were exposed to each test chemical in duplicate and maintained in CO2 incubators for another 48 hours. Chemical plates were thawed to room temperature and 200x concentrations of treatment groups were prepared. 8-point conentration-reponse curves were made with the highest exposure at 100 uM, followed by half-log dilutions, all in 0.5% DMSO. Each test plate contained variouse controls, induction positive controls (1mM phenobarbital), cytotoxicity positive controls ([…] aflatoxin B1), vehicle controls (0.5% DMSO), and total lysis controls (0.5% DMSO). Cell morphology images were taken using an Essen IncuCyte FLR automated microscope, with six 96-well plates imaged in about 24 minutes. Images were captured and exported and JPEG files. Spent culture media was transfered to black-well plates for the LDH assay, and remaining media was sorted at -80 C for later use. Cells were treated with RLT buffer and frozen until shipped for gene expression analysis. Total RNA was isolated from the cell suspension in 75 uL of Buffer RLT (Qiagen, Germantown, MD 20874) by Quintiles/Expression Analysis (Durham, NC) using a custom isolation procedure. Total RNA from each plate well was transferred to a preamplification plate. Fluidigm's 96.96 Dynamic ArrayTM (Fluidigm, Amsterdam, the Netherlands) technology was used for gene expression analyses by quantitative reverse transcription polymerase chain reaction (qRT-PCR, performed by Quintiles/Expression Analysis, Durham, NC)89. Standard TaqManTM Assays (Applied Biosystems/ThermoFisher Scientific, Foster City, CA) were used to assess the expression of 93 genes selected based on their selectivity and sensitivity to important hepatic receptors known to be modulated by environmental chemicals; importance in human hepatocyte functionality; and hepatotoxicity. […]

outcome, inactive:
C/C=C/C=C/C(=O)O
CN(C)C(=O)NC1(c2ccccc2)CCN(CC[C@@]2(c3ccc(F)c(F)c3)CN(C(=O)c3ccccc3)CCO2)CC1
CCCCCCCCCCCCCCCCO
N[C@@H](Cc1c[nH]c2ccccc12)C(=O)O
Cc1cc(Cc2ccc(N)c(C)c2)ccc1N
CCOCCOCCO
O=C(O)c1[nH]n(-c2ccc(S(=O)(=O)O)cc2)c(=O)c1N=Nc1ccc(S(=O)(=O)O)cc1
C=CCCCCCCCCCCCC
CC(=O)O
CCCCCCCCCC[N+](C)(C)[O-]
CSc1ccc(Oc2ccc(S(N)(=O)=O)cc2CN(C)C)cc1C
O=C1c2c(O)cccc2Cc2cccc(O)c21
O=[Si]=O
CN(C)CCCN(C)CCCN(C)C
CC(=O)S[C@H](C(=O)N[C@H]1Cc2ccccc2[C@H]2CCC[C@@H](C(=O)O)N2C1=O)C(C)C
Oc1ccc(O)cc1
CC(=O)OCC(COC(C)=O)OC(C)=O
Cc1occc(=O)c1O
CC(COCC(C)OC(=O)c1ccccc1)OC(=O)c1ccccc1 (stereo not given)
CCN(CC)CCOc1ccc(C(=C(Cl)c2ccccc2)c2ccccc2)cc1
Oc1ccccc1O
CC(C)(C)c1ccccc1
OCC(O)CO
CCCCC(CC)COP(=O)(OCC(CC)CCCC)OCC(CC)CCCC (stereo not given)
Cc1cn([C@H]2C=C[C@@H](CO)O2)c(=O)[nH]c1=O
CCCCCCC(CCCCCCCCCCC(=O)OCC(COC(C)=O)OC(C)=O)OC(C)=O (stereo not given)
O=C1O[C@H]([C@H](O)CO)C(O)=C1O
Cc1cc(SC2=C(O)C[C@@](CCc3ccc(N)cc3)(C(C)C)OC2=O)c(C(C)(C)C)cc1CO
c1ccc2occc2c1
CO[C@@H]1COCC[C@@H]1N[C@@H]1CC[C@@](C(=O)N2CCc3ncc(C(F)(F)F)cc3C2)(C(C)C)C1
Cc1ccc(-c2cc(C(F)(F)F)nn2-c2ccc(S(N)(=O)=O)cc2)cc1
CCCCCCC(C=O)=Cc1ccccc1
C/C=C/c1ccc(OC)cc1
Nc1nc(=S)c2[nH]cnc2[nH]1
CC(C)COC(=O)CCCCC(=O)OCC(C)C
S=c1[nH]c2ccccc2s1

AC50, active:
CN(C)C(=O)NC1(c2ccccc2)CCN(CCC[C@]2(c3ccc(Cl)c(Cl)c3)CCCN(C(=O)c3ccccc3)C2)CC1 21.2 µM
O=C(N[C@@H](c1ccccc1)[C@@H]1CCCCN1)c1cccc(C(F)(F)F)c1Cl 89.5 µM
COc1ccc(OC(F)(F)F)cc1CN[C@H]1CCCN[C@H]1c1ccccc1 90 µM
CC(C)NCC(O)c1ccc(O)c(O)c1 (stereo not given) 0.155 µM

— PubChem BioAssay (EPA / NIEHS)
